Compound activity: PubChem BioAssay, several laboratories
Compounds with a hit are over-represented: about 13% of the library has one in this group of screens.
L major viab = reduces viability of Leishmania major promastigotes. hit rate 9% among 200,000. resazurin fluorescence viability. inhibition, % at 10 µM; in the data active means inhibition above about 50%;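 further: promastigotes grown with compound for 44 hours at 28 °C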
RAM network inh = blocks the yeast RAM network | AID 868 | inhibition, % at 50 µM | S. cerevisiae dse1pr::URA3 reporter, 5-FOA growth OD615, 2 d; analog-sensitive cbk1-as2 kinase mutant strain | hit rate 1.8% among 190,000;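 active means inhibition above a set limit, 3 SD over mean compound inhibition, cut at about 8.4% in these data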;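 further: 0% = DMSO-only wells with no growth and 100% = 10 µM 1-NA-PP1 full growth; inhibition rescues growth on 5-FOA so higher OD means more RAM inhibition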
CHOP inh = blocks CHOP induction under ER stress | hit rate 3.8% among 220,000 | CHO-K1 CHOP-promoter luciferase, tunicamycin-induced, 15-18 h | inhibition, % at 10 µM | AID 2732;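 active means compounds that reduced the stress-induced luciferase reporter signal by more than about 70% of percent inhibition, limit read from the data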;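 further: 0% = tunicamycin plus vehicle and 100% = wells without tunicamycin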
WT yeast gro inh = growth inhibition of WT yeast, mitochondrial fusion screen. mitochondrial fusion phenotypic screen, WT strain. inhibition, % at 10 µM. hit rate 2.1% among 190,000. AID 1362; in the data active means inhibition above about 58%; tested in S. cerevisiae
* marks the source's active call; other numbers are inactive results.

For COc1ccc(OC)c(Nc2nc(-c3sc(NC(=O)c4ccccc4)nc3C)cs2)c1 the results were L major viab -1, RAM network inh 0, CHOP inh 49 and WT yeast gro inh 26.
`O=C(N/N=C/c1cc(Cl)ccc1O)c1ccc(Br)cc1` gave L major viab 99*, RAM network inh 0, CHOP inh 80* and WT yeast gro inh 9.
Screening Cc1ccc(CC(=O)NCCC(=O)O)cc1 returned CHOP inh -31.
`Cn1cc(/C=C2\SC(=S)N(NC(=O)c3ccccc3)C2=O)c2ccccc21` gave L major viab -1, RAM network inh 8, CHOP inh -20 and WT yeast gro inh 0.
For CCCC(=O)c1cc(F)c(N2CCN(S(=O)(=O)c3ccccc3)CC2)cc1C the results were L major viab 4, RAM network inh 0, CHOP inh 42 and WT yeast gro inh 2.
O=C(N/N=C/C(Br)=C/c1ccccc1)NC1CCCCC1 was read as L major viab 3, RAM network inh 0, CHOP inh 14 and WT yeast gro inh 90*.
Screening CCOc1ccc(C(=O)Nc2ccc(NC(=O)c3ccco3)c(Cl)c2)cc1Br returned L major viab -3, RAM network inh 3, CHOP inh 41 and WT yeast gro inh 14.
`COC(=O)c1sccc1NC(=O)CNC(=O)c1ccccc1` gave L major viab -8, RAM network inh 0, CHOP inh 6 and WT yeast gro inh 0.
`O=C(c1ccc(CN2CCOCC2)cc1)N1CCN(c2cccc(Cl)c2)CC1` gave L major viab 0, RAM network inh 0, CHOP inh 4 and WT yeast gro inh 16.
For CN1c2ccccc2C(C)(C)[C@]12C=Cc1cc(O)ccc1O2 the results were L major viab 99*, RAM network inh -1, CHOP inh 95* and WT yeast gro inh 26.
Screening COC(=O)c1oc2ccc(Br)cc2c1NC(=O)CCCN1C(=O)c2ccccc2C1=O returned L major viab -6, RAM network inh 1, CHOP inh 95* and WT yeast gro inh 14.
For O=C(/C=C/c1cccc([N+](=O)[O-])c1)N1CCN(S(=O)(=O)c2cccs2)CC1 the results were L major viab 66*, RAM network inh -1, CHOP inh -2 and WT yeast gro inh 17.
Cc1nc2ccccc2nc1N1CCC(C)CC1 was read as L major viab -6, RAM network inh 0, CHOP inh 28 and WT yeast gro inh 8.
Screening CC1=C(n2nnc([N+](=O)[O-])n2)C(c2cccnc2)C(C#N)=C(N)O1 (stereo not given) returned L major viab 5, RAM network inh 1, CHOP inh -8 and WT yeast gro inh 3.
CC(C)(C)c1ccc(/C=C(\C#N)C(=O)NCCN2CCOCC2)cc1 was read as L major viab 25, RAM network inh 0, CHOP inh 1 and WT yeast gro inh -4.
Screening Cc1c(C)n(CC(O)CN2C(=O)c3ccccc3S2(=O)=O)c2ccccc12 (stereo not given) returned L major viab 1, RAM network inh 1, CHOP inh 41 and WT yeast gro inh -3.
C(=N\N(Cc1ccccc1)c1ccccc1)/c1ccco1 was read as L major viab -6, RAM network inh 1, CHOP inh 32 and WT yeast gro inh 17.
`Cc1ccc(NC(=O)CSC(N)=O)cc1Cl` gave L major viab -2, RAM network inh 0, CHOP inh 28 and WT yeast gro inh 6.
CCC(=O)Oc1ccc2ccccc2c1CNC(=O)c1ccccc1 was read as L major viab -2, RAM network inh 3, CHOP inh 27 and WT yeast gro inh 11.
`O=S(=O)(c1cccs1)N1CCC(CO)(Cc2ccc(Cl)cc2)CC1` gave L major viab 7, RAM network inh 2, CHOP inh -6 and WT yeast gro inh 26.
CC1CCc2ccc(F)cc2N1S(=O)(=O)c1cccs1 (stereo not given) was read as L major viab 96*, RAM network inh 2, CHOP inh 83* and WT yeast gro inh 6.
Screening CCC(NS(=O)(=O)c1ccc(C)cc1)C(=O)N1CCC2(O)CCCCC2C1 (stereo not given) returned L major viab -7, RAM network inh 2, CHOP inh 8 and WT yeast gro inh -54.
Screening CSc1ccc(NC(=O)c2cccnc2)cc1C#N returned L major viab 2, RAM network inh 2, CHOP inh 2 and WT yeast gro inh 11.
CCN(Cc1ccccc1)S(=O)(=O)c1ccc(C(=O)Nc2nnc(C3CC3)o2)cc1 was read as L major viab 98*, RAM network inh 4 and WT yeast gro inh 48.
For Cc1ccc(S(=O)(=O)N2CCN(S(=O)(=O)c3ccccc3)C2c2ccc(N(C)C)cc2)cc1 (stereo not given) the results were L major viab 89*, RAM network inh 1, CHOP inh 18 and WT yeast gro inh 15.
Screening COc1cccc(-n2nnc3c(=O)n(CC(=O)N4CCCc5ccccc54)cnc32)c1 returned L major viab 71*, RAM network inh 4, CHOP inh -2 and WT yeast gro inh 20.
CCOc1ccc2nc(NCCNC(=O)C(C)C)c(C)cc2c1 was read as L major viab 7, RAM network inh 1, CHOP inh 71* and WT yeast gro inh 3.
Screening CCC(C)NC(=S)N1CCN(C)CC1 (stereo not given) returned L major viab 2, RAM network inh 5, CHOP inh -1 and WT yeast gro inh 4.
`CCC1CCCCN1C(=O)c1cc(-c2ccc(Cl)c(Cl)c2)on1` (stereo not given) gave L major viab -5, RAM network inh 8, CHOP inh 12 and WT yeast gro inh 74*.
For CCC(=Nc1ccccc1OC)C1=C(O)CC(c2ccccc2)CC1=O (stereo not given) the results were L major viab 53*, RAM network inh 0, CHOP inh 5 and WT yeast gro inh 9.
Screening Cc1ccc(NC(=O)CC(=O)c2ccc([N+](=O)[O-])cc2)cc1S(=O)(=O)Nc1cccc(Cl)c1 returned L major viab 51*, RAM network inh 2, CHOP inh 47 and WT yeast gro inh 7.
Screening O=C(c1nc2ccccn2c1CN1CCCC(c2nc3ccccc3o2)C1)N1CCCC1 (stereo not given) returned L major viab -1, RAM network inh 0, CHOP inh -9 and WT yeast gro inh 9.
CN(C)S(=O)(=O)N1CCN(CC(O)COc2ccc3cc(Br)ccc3c2)CC1 (stereo not given) was read as L major viab 10, RAM network inh 1, CHOP inh 70 and WT yeast gro inh 98*.
For Cc1ccc(/C=C/C(=O)O)cc1S(=O)(=O)Nc1ccc2c(c1)OCO2 the results were L major viab -6, RAM network inh 8.8*, CHOP inh -16 and WT yeast gro inh -10.
For Cc1ccccc1OS(=O)(=O)c1cn(C)c(=O)n(C)c1=O the results were L major viab -4, RAM network inh 4, CHOP inh 10 and WT yeast gro inh 2.
For OCCNCCCCCOc1ccc(F)cc1 the results were L major viab 97*, RAM network inh 2, CHOP inh 31 and WT yeast gro inh 9.
